# A selection: hits, their analogues and other compounds. The true share with any hit is near 22%.
# Pf growth 96h: P. falciparum growth inhibition at 96 hours; P. falciparum luciferase reporter growth, 96 h; Potency, µM (highest dose often 28.7 µM), inactives show at the top dose activity change, negative = inhibition, actives largely listed as inhibitors; 320,000 tested, 6.9% active; note: potency is the fitted concentration of half-maximal effect; % is set by controls: 0 for no effect and ±100 for the full control effect
#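 Readout is luminescence from an integrated firefly luciferase in P. falciparum. Red cells, 2% hematocrit and 0.05% parasitemia final, were cultured with compound through two parasite generations (96 hours) at 37 C, 5% CO2.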
# Pf growth 48h: P. falciparum growth inhibition at 48 hours (one generation); 310,000 tested, 5.9% active; Potency, µM (top dose mostly 28.7 µM), without a hit: at the top dose activity change, negative = inhibition, actives largely listed as inhibitors; P. falciparum luciferase growth in erythrocytes, 48 h; AID 504832; note: potency is the fitted concentration of half-maximal effect; % is set by controls: 0 for no effect and ±100 for the full control effect
#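 Growth was read as firefly luciferase luminescence after a 48 h, 37 C, 5% CO2 exposure of compounds to reporter-bearing P. falciparum cultures (0.1% parasitemia, 2% hematocrit final) in Albumax-supplemented RPMI 1640.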
# LmPK inhibitor: inhibitors of Leishmania mexicana pyruvate kinase. Potency, µM (doses to about 57.5 µM), inactives show at the top dose activity change, negative = inhibition, most hits filed as inhibitors. Q27686. purified LmPK, Kinase-Glo ATP luminescence, 1 h. 290,000 tested, 0.37% active; note: potency is the fitted concentration of half-maximal effect; % is set by controls: 0 for no effect and ±100 for the full control effect
# Target sequence (Q27686 whole entry, looked up): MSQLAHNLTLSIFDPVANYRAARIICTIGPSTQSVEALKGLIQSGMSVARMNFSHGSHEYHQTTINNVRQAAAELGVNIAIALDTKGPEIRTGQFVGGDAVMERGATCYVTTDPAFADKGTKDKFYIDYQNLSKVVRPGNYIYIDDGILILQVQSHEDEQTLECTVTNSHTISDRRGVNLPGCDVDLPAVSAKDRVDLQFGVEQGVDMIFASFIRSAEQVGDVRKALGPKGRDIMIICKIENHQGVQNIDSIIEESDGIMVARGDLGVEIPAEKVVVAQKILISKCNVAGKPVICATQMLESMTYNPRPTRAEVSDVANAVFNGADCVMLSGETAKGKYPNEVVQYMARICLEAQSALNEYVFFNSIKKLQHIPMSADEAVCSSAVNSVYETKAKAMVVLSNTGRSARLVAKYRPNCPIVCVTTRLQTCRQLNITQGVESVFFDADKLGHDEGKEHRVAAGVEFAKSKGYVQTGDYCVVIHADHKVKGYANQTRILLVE
#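 Screened at intermediate enzyme activity to detect both inhibitors and activators: LmPK at 0.1 nM, with a 0.5 nM enzyme column as activation reference. PEP 0.5 mM, ADP 0.1 mM; ATP detected by luminescence after 1 h.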
# CHX counter: counter-screen hit for Shiga toxin inhibitors, cycloheximide; max response, %; 300,000 tested, 12% active; cell reporter, cycloheximide protein synthesis inhibition counterscreen; in the data active = max response mostly above about 13%, no sharp cut-off; inactive = mostly below about 14%; note: read at 38.3 µM for the half of the compounds with a filed dose; 0% is about no effect
# Shiga inhibitor: Shiga toxin inhibition; Vero cells, Shiga toxin protein synthesis inhibition reporter; inhibition, % at 38.7 µM; 290,000 tested, 9.2% active; AID 2315; in the data active = inhibition mostly above about 28%, no sharp cut-off; inactive = mostly below about 43%; note: 0% is about no effect
# * = called active by the depositor; ? = inconclusive; nt = not tested or not shown; [ ] = dose if it differs, or a comment. Unless noted, calls come from the whole dose curve; as a rule, active = well fitted inhibition curve with a large enough effect; inconclusive = small, poorly fitted or top-dose-only effect, or another doubt; inactive = no such curve, though single readings can be large or run the other way.
SMILES,Pf growth 96h,Pf growth 48h,LmPK inhibitor,CHX counter,Shiga inhibitor
O=C(Nc1ccc(S(=O)(=O)N2CCCC2)cc1)c1c(F)cccc1F,-24%,-3%,4%,-2,9
COc1cc(NC(=O)c2ccnnc2)cc(C(=O)Nc2cccc(C(F)(F)F)c2)c1,4.1µM*,9.3µM*,-6%,1,11
Cc1cc(N2CCOCC2)nc(NCc2ccccc2)n1,8%,nt,0%,7,1
Cc1cc(/C=N/NC(=O)c2cccs2)c(C)n1-c1ccccc1,-70%,nt,0%,26*,11*
Fc1ccc(N/N=C2/CCSc3sccc32)c(F)c1,0%,63%,1%,15*,28*
Cc1n[nH]c(=S)n1/N=C/c1cccc(OCc2ccccc2)c1,31%,2.6µM*,0%,15,58*
Cc1cc(C)c2c(n1)nn1c(N3CCN(c4ccccn4)CC3)cc(C)nc21,3.3µM*,6%,2%,-2,-16
O=C(Nc1ccc2nsnc2c1)NC1CCCCC1,28%,nt,-2%,50*,72
Cc1ccc(OCCOCCn2ccnc2)c(Br)c1,19%,35%,-2%,31*,75
CCN1CCN(C(=O)CCc2nnc3ccc(N4CCN(c5cccc(OC)c5)CC4)nn23)CC1,?,-16%,-5%,-6,-8
Cc1ccc(C(=O)N2CCN(C(=O)c3ccc(C)cc3)C2)cc1,-13%,-8%[5.75 µM],2%,-1,-4
CCOc1ccccc1-c1nc(-c2ccc(NC(=O)Cc3ccc(OC)cc3)cc2)no1,?,?,0%,-5,-4
Fc1ccc(CNCc2ccccc2Cl)cc1,20%,3%,0%,14,24
CCOC(=O)c1cnc2ccccc2c1Nc1cc(C(=O)O)ccc1C,6%,-24%,0%,10,19
CC(C)CCOC(=O)C[N+](C)(C)CCOC1CC2CCC1(C)C2(C)C (stereo not given),246%,?,13%,1,-7
CCC1=NN(C(=O)c2cccc([N+](=O)[O-])c2)C(O)(c2ccc(C)cc2)C1 (stereo not given),-24%,4.1µM*,0%,4,11
O=C(Cc1cccs1)N=Nc1c(O)[nH]c2ccc(Br)cc12,48%,5%,-1%,-2,-4
O=C(N/N=C/c1cccnc1)c1cc(-c2ccc(Br)cc2)nc2ccccc12,18%,-15%,-1%,12,11
O=C(N/N=C/c1ccc(-c2cccc([N+](=O)[O-])c2)o1)c1ccccc1O,102%,?,3%,7,30
CCN(CC)CCNC(=O)c1ccccc1C(=O)c1ncc[nH]1,1.7µM*,-14%,5%,-2,-14
Cc1cc(C)nc(NS(=O)(=O)c2ccc(NC(=O)c3ccc(O)cc3O)cc2)n1,?,46%,-4%,-1,-4
CCN(CC)CCOc1ccc(C(O)(Cc2ccc(Cl)cc2)c2ccc(C)cc2)cc1 (stereo not given),9.5µM*,13µM*,nt,-4,-13
CC(C)OC(=O)c1ccc(NC(=S)NC(=O)c2cncc(Br)c2)cc1,?,nt,4%,1,-2
COc1cc(/C=C2/C(=O)NN(c3cccc(Cl)c3)C2=O)cc(OC)c1O,?,-8%,-1%,0,-1
O=C(Cn1nc(-c2ccc(Cl)cc2)ccc1=O)N1CCN(c2ccccc2)CC1,?,4%,2%,-3,-12
SMILES,Pf growth 96h,Pf growth 48h,LmPK inhibitor,CHX counter,Shiga inhibitor
Fc1ccc(CNc2nc3ccccc3n3cnnc23)cc1,146%,nt,10%,-6,-12
COc1ccccc1NC(=O)c1ccc2ccccc2c1,nt,nt,nt,54*,68*
N#Cc1nc(-c2cccs2)oc1NCCN1CCOCC1,nt,1%,-2%,2,-10
COc1ccc(C(=O)c2coc3ccc(O)c(CN4CCCC4)c23)cc1,?,nt,0%,-2,-5
COc1cccc(CNC(=O)CCSCc2ccccc2F)c1,?,-9%,-8%,-1,-10
COc1ccc(C(=O)Nc2sc(C)c(-c3ccccc3)c2C#N)cc1OC,nt,5%,1%,10,24
CCCCOc1ccccc1C1NC(=O)NC(C)=C1C(=O)OCc1ccco1 (stereo not given),?,9.3µM*,0%,5,9
Cc1ccc(S(=O)(=O)NC(C)(C)C)cc1C(=O)OC(C)C(=O)NC1CC1 (stereo not given),-4%,-12%,nt,nt,nt
